Test systems include T-47D breast; BT-549 breast; MDA-MB-435 melanoma; SW-620 colon; HCT-116 colon; HCC-2998 colon; KM12 colon; MCF7 breast.
Common to all, as to assay: NCI-60 one-dose screen, 48 h (100 = growth as untreated, 0 = no growth, -100 = all killed)
Common to all, as to conditions: 10 µM unless noted

Among the data in PubChem BioAssay (NCI) are growth values, retold here.

Compounds without any hit were thinned out: in the full panel of roughly 83,000, 20% have a hit.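 Activity criterion: percent growth below 10, measured after cells in 96-well plates were exposed to a single compound concentration for 48 hours.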 A number with no mark means an inactive call. Calls of active or inactive are those of the source.

On to `O=C(CSc1nc(-c2ccc(Cl)cc2)cn1-c1ccc(Cl)cc1)c1ccc(Br)cc1`, for which the growth in the experiment on T-47D breast is 69.6%; in the experiment on BT-549 breast, 94.1%; with MDA-MB-435 melanoma, 91.5%; in the experiment on SW-620 colon, 89.3%; in the experiment on HCT-116 colon, 43.9%; in the experiment on HCC-2998 colon, 89.6%. Moreover, in the experiment on KM12 colon, the growth was 88.5%.
Take `Cc1ccc(C2=NN(c3ccc(S(N)(=O)=O)cc3)C(c3cn(-c4ccccc4)nc3-c3ccccc3)C2)cc1` (stereo not drawn): the growth was 83.7% in the experiment with T-47D breast; 62.7% in the experiment on MDA-MB-435 melanoma; 86.5% in the experiment on SW-620 colon; 55.9% in the experiment on MCF7 breast; 83.9% with HCT-116 colon; 118% with HCC-2998 colon. Further, the growth in the experiment with KM12 colon is 41.1%.
Take `COc1ccc2c(c1)C(=O)/C(=C/c1ccc(O)cc1)O2`: the growth in the experiment with T-47D breast was 59.8%; in the experiment on MDA-MB-435 melanoma it was 93.2%; with SW-620 colon it was 9.11% (active); in the experiment on MCF7 breast, 22.8%; in the experiment with HCT-116 colon it was 8.95% (active); with HCC-2998 colon, 114%. Besides, the growth in the experiment with KM12 colon was 101%.
Turning to `Cc1ccc(-c2csc3nc(C)c(CCCl)c(=O)n23)cc1`, the growth in the experiment on T-47D breast is 76.7%; with BT-549 breast it was 119%; in the experiment on MDA-MB-435 melanoma, 97.3%; with SW-620 colon, 99.2%; in the experiment with HCT-116 colon, 89.4%; in the experiment with HCC-2998 colon, 109%. The growth with KM12 colon is 103%.
On to `O=C(CCC(=O)OC1CCCC1)OC1CCCC1`, for which the growth in the experiment with T-47D breast was 94.1%; with BT-549 breast it was 99.9%; in the experiment with MDA-MB-435 melanoma, 100%; in the experiment with SW-620 colon it was 103%; in the experiment on HCT-116 colon, 109%; with HCC-2998 colon, 101%. In addition, the growth in the experiment on KM12 colon is 102%.
For the molecule `COc1cc(C2C=C(C)N=C3SC(C)=NN32)cc(OC)c1OC` (stereo not drawn), the growth with T-47D breast was 92.3%; in the experiment with MDA-MB-435 melanoma it was 112%; in the experiment with SW-620 colon, 112%; in the experiment with MCF7 breast it was 91.6%; in the experiment with HCT-116 colon, 106%; with HCC-2998 colon it was 107%. Further, in the experiment on KM12 colon, the growth is 102%.
`CNC(C)=O`: the growth in the experiment on BT-549 breast was 76.3%; with MDA-MB-435 melanoma, 105%; with SW-620 colon, 105%; in the experiment with MCF7 breast, 90.5%; with HCT-116 colon it was 105%; in the experiment with HCC-2998 colon, 101%. For the same molecule, the growth in the experiment on KM12 colon is 106%.
Take `COc1cccc(NC(=O)Cn2cc3c(=O)oc4ccccc4c3n2)c1`: the growth in the experiment with BT-549 breast is 94.5%; in the experiment with MDA-MB-435 melanoma, 88.1%; in the experiment with SW-620 colon it was 103%; in the experiment on MCF7 breast it was 88.1%; in the experiment with HCT-116 colon, 99.5%; with HCC-2998 colon, 110%. The growth in the experiment on KM12 colon was 100%.
On to `COc1ccc(/C=C\c2cc(OC)c(OC)c(OC)c2)c(NS(=O)(=O)c2ccc(C(C)(C)C)cc2)c1O`, for which the growth in the experiment with T-47D breast is 72.2%; with BT-549 breast it was 37.7%; in the experiment with MDA-MB-435 melanoma it was -17% (active); with SW-620 colon, 31.7%; with HCC-2998 colon, 19.5%; in the experiment with KM12 colon, 12.1%.
For `CCn1cc(C(=O)O)c(=O)c2cc(F)c(N3CCN(S(=O)(=O)c4ccc(Cl)cc4Cl)CC3)cc21`, the growth in the experiment with T-47D breast was 1.7% (active); with BT-549 breast, -4.59% (active); in the experiment with MDA-MB-435 melanoma, 12.8%; in the experiment with SW-620 colon it was 16.4%; in the experiment on HCT-116 colon it was 6.37% (active); in the experiment on HCC-2998 colon, 30.6%. Besides, the growth in the experiment with KM12 colon was 9.4% (active).
On to `Cc1oc2ncnc(Nc3ccccc3)c2c1C(=O)NCCO`, for which the growth with T-47D breast is 99.4%; with BT-549 breast, 90.1%; with MDA-MB-435 melanoma, 102%; in the experiment on SW-620 colon, 95.1%; in the experiment on HCT-116 colon it was 99.3%; with HCC-2998 colon, 103%. Moreover, the growth in the experiment on KM12 colon was 95.2%.
Turning to `COc1ccc(NC(=O)/N=c2\oc3c(OC)cccc3cc2-c2cc3ccccc3[nH]2)cc1`, the growth is 81.9% with BT-549 breast; 82.6% in the experiment with MDA-MB-435 melanoma; 70.3% in the experiment on SW-620 colon; 70.1% in the experiment with MCF7 breast; 28.1% with HCT-116 colon; 95.5% with HCC-2998 colon. The growth in the experiment with KM12 colon is 63.1%.
With `C=CCOc1ccc(/C(O)=C2\C(=O)C(=O)N(c3nccs3)C2c2ccccc2F)cc1` (stereo not drawn), the growth was 100% in the experiment on T-47D breast; 113% with BT-549 breast; 94% in the experiment with MDA-MB-435 melanoma; 103% in the experiment on SW-620 colon; 95.4% in the experiment with HCT-116 colon; 107% in the experiment on HCC-2998 colon. Also, the growth in the experiment on KM12 colon was 89.4%.
With `CC(=O)Nc1ccc(S(=O)(=O)N2C(=O)CCC2C(=O)Nc2ccccc2)cc1` (stereo not drawn), the growth was 17.6% with T-47D breast; 27.7% in the experiment on MDA-MB-435 melanoma; 30.2% with SW-620 colon; 19.2% in the experiment on MCF7 breast; 26.5% in the experiment with HCT-116 colon; 30.5% with HCC-2998 colon. For the same molecule, in the experiment on KM12 colon, the growth was 12.4%.
As for `OC1CC2c3ccccc3C1c1ccccc12` (stereo not drawn), the growth is 111% in the experiment on T-47D breast; 108% with BT-549 breast; 107% in the experiment on MDA-MB-435 melanoma; 108% with SW-620 colon; 103% in the experiment with HCT-116 colon; 108% with HCC-2998 colon. Moreover, in the experiment with KM12 colon, the growth is 107%.
Take `C=C1C(=O)O[C@H]2[C@H](O)[C@@H](C)CCC/C(C)=C/CC[C@@]3(C)O[C@@H]3C[C@@H]12`: the growth in the experiment with T-47D breast was 97.2%; with MDA-MB-435 melanoma it was 94.4%; in the experiment on SW-620 colon it was 79.9%; with MCF7 breast, 69.1%; with HCT-116 colon it was 74.3%; in the experiment with HCC-2998 colon, 111%. Further, the growth with KM12 colon is 119%.
Regarding `O=C(Nc1ccccc1)OCC1OCOC(COC(=O)Nc2ccccc2)C1OC(=O)Nc1ccccc1` (stereo not drawn), the growth is 93.5% in the experiment on BT-549 breast; 11.2% in the experiment with MDA-MB-435 melanoma; 8.17% (active) with SW-620 colon; 16.5% in the experiment on MCF7 breast; -51.6% (active) with HCT-116 colon; 36.9% with HCC-2998 colon. Moreover, the growth with KM12 colon was 51.2%.
